Source: PubChem BioAssay (NCATS)
Records with an inconclusive call do not appear. Unmarked numbers belong to inactive results. Active and inactive are the calls of the source. Calls come from the whole dose curve; as a rule, active = well fitted cell-killing curve with a large enough effect; inconclusive = small, poorly fitted or top-dose-only effect; inactive = no such curve, though single readings can be large or run the other way.

Assay: qHTS of pediatric cancer cell lines to identify multiple opportunities for drug repurposing: Primary screen for OHS-50 cells (AID 1347103); note: nearly all actives have a fitted effect of over 40% in size
Conditions: OHS-50 osteosarcoma viability, CellTiter-Glo luminescence, 48 h; series mostly up to 57.3 µM; activity change, negative = cytotoxic: at the top concentration
Source text: Drug repurposing or repositioning has been offered as a strategy for drug development in oncology programs. This approach has special potential for childhood cancers and other rare or orphan diseases, where the expected return on new drug development has been a disincentive to pharmaceuticals.
In this project we exploit the poly-pharmacology of drugs to discover new indications via phenotypic screening of a panel of 19 well-characterized cell lines derived from solid tumors seen in children and adolescents. The goal is to identify approved drugs with previously unrecognized anticancer properties that has the potential to reveal new mechanisms and biological processes involved in carcinogenesis or drug resistance. We employed a titration-based paradigm (quantitative high-throughput screening or qHTS), where all compounds were tested at multiple concentrations for their effect on cell viability. Concentration-response curves (CRCs) were derived directly from the primary screen, and both potency and efficacy values were used to identify compounds with robust bioactivity profiles. We screened the NIH Chemical Genomics Center (NCGC) Pharmaceutical Collection (NPC) and Mechanism Interrogation Plate (MIPE) small molecule collections of approved and investigational compounds against these cell lines; and measured metabolically active cells after 48 hours of compound treatment as a proxy for cell viability.
Assay Submitter: Nathalia J. Martinez, National Center for Advancing Translational Sciences, National Institutes of Health, Rockville, MD, USA; email: natalia.martinez@nih.gov
[1] Shen, M et al. Quantitative high-throughput phenotypic screening of pediatric cancer cell lines identifies multiple opportunities for drug repurposing. Oncotarget 2017 Dec 19;9(4):4758-4772. PMID 29435139.
The cells were obtained from University of North Carolina (UNC), Pediatric Preclinical Testing Program (PPT), and Coriell Institute (CI).
qHTS cell viability assay:
Cells were assayed in growth media at a density of 500-1,000 cells/well. Five microliters of cells were dispensed into 1,536-well, white, solid-bottom, TC-treated plates (Greiner Bio One) using a multidrop dispenser and incubated at 37 degrees C, 5% CO2, under a humidified atmosphere for 5 hours. Twenty-three nanoliters of compounds and controls (neutral control DMSO or positive control bortezomib at final concentration of 2.3 µM) were subsequently transferred by Kalypsys pintool. For primary screens, the MIPE collection was tested at 11-point dilutions (final concentrations range from 0.78 nM to 46 µM) and the NPC collection at 8-point dilutions (final concentrations range from 0.59 nM to 46 µM). Compounds tested in follow-up screens were assayed at 11-point dilutions. Cells were incubated for 48 hours, followed by addition of 3 µL of CellTiter-Glo (Promega). After a 15 min incubation at room temperature, samples were analyzed for luminescence intensity using a ViewLux High-throughput CCD imager equipped with clear filters.
Potency is the fitted concentration of half-maximal effect.

Going from `CC1(C)OC(=O)Nc2ccc(Br)cc21` to `Cc1coc2ccccc2c1=O`, the “activity change, negative = cytotoxic” value rises from 11.1% to 11.7%.

Compared with `CN1Cc2cc(C(=O)N3CCC(C4CCNCC4)CC3)ccc2NC(CC(=O)O)C1=O` (stereo not given), `COc1cc2c(cc1OC)CN(C(=O)[C@H](C)N[C@@H](CCc1ccccc1)C(=O)O)[C@H](C(=O)O)C2` is lower in “activity change, negative = cytotoxic” value: 14.8% for the first, -2.37% for the second.

Going from `CC(C)C[C@H](NC(=O)CNC(=O)[C@H](Cc1ccc(O)cc1)NC(=O)[C@H](CO)NC(=O)[C@H](Cc1c[nH]c2ccccc12)NC(=O)[C@H](Cc1cnc[nH]1)NC(=O)[C@@H]1CCC(=O)N1)C(=O)N[C@@H](CCCN=C(N)N)C(=O)N1CCC[C@H]1C(=O)NCC(N)=O` (stereo in doubt) to `O=C(COCCOCCOCC(=O)Nc1c(I)cc(I)c(C(=O)O)c1I)Nc1c(I)cc(I)c(C(=O)O)c1I`, the “activity change, negative = cytotoxic” value rises from -6.05% to 20.9%.

Going from `Cc1cc(C(C)(C)C)c(O)c(C(C)(C)C)c1` to `CC(C)(C)c1cc(C=O)cc(C(C)(C)C)c1O`, the “activity change, negative = cytotoxic” value falls from 9.8% to -20.8%.

Compared with `O=C(O)CCCC[C@@H]1SC[C@@H]2NC(=O)N[C@@H]21`, `OC[C@]1(O)OC[C@@H](O)[C@H](O)[C@@H]1O` is higher in “activity change, negative = cytotoxic” value: -1.11% for the first, 14.4% for the second.

Going from `CC(C)(C)c1ccc(C(=O)CCCCl)cc1` to `C#CC(C)(CC)OC(=O)c1ccccc1C(=O)O` (stereo not given), the “activity change, negative = cytotoxic” value rises from 8.36% to 15.9%.

Compared with `COc1cc(S(N)(=O)=O)cc(C(=O)O)c1OC`, `COC(=O)c1cc(Cl)ccc1OC` is higher in “activity change, negative = cytotoxic” value: 5.61% for the first, 6.31% for the second.

First: C/C(=N/NC(=O)c1ccncc1)C(=O)O
Second: CN(C)C(=O)CNC(=O)Cc1ccccc1
The “activity change, negative = cytotoxic” value of the first is higher: 13.8% for the first, -8.44% for the second.

First: O=P(O)(O)OCC(O)CO (stereo not given)
Second: CC(=O)N[C@@H](CCC(N)=O)C(=O)O
The “activity change, negative = cytotoxic” value of the first is lower: 9.99% for the first, 14.7% for the second.

First: Cc1cnc(NS(=O)(=O)c2ccc(N)cc2)nc1
Second: O=C(O)Cn1c(=O)n(Cc2ccc(Br)cc2F)c(=O)c2ccc(Cl)cc21
The “activity change, negative = cytotoxic” value of the first is lower: 11.9% for the first, 25.6% for the second.

Going from `CCc1cccc2c(CCO)c[nH]c12` to `COc1ccc2nc(SCc3ncc(C)c(OC)c3C)[nH]c2c1`, the “activity change, negative = cytotoxic” value falls from 16.7% to -20.9%.

First: COC(=O)/C=C(/C)N
Second: CC(C)=CCC/C(C)=C/CC/C(C)=C/CCC(=O)OC/C=C(\C)CCC=C(C)C
The “activity change, negative = cytotoxic” value of the first is higher: 20.2% for the first, 15.6% for the second.

Compared with `CCC(=O)O[C@H]1[C@H](O[C@@H]2[C@@H](C)[C@H](O[C@H]3C[C@@](C)(OC)[C@@H](O)[C@H](C)O3)[C@@H](C)C(=O)O[C@H](CC)[C@@](C)(O)[C@H](O)[C@@H](C)C(=O)[C@H](C)C[C@@]2(C)O)O[C@H](C)C[C@@H]1N(C)C`, `CC1(C)O[C@@H]2C[C@H]3[C@@H]4CCC5=CC(=O)C=C[C@]5(C)[C@@]4(F)[C@@H](O)C[C@]3(C)[C@]2(C(=O)CO)O1` is higher in “activity change, negative = cytotoxic” value: -15.8% for the first, 7.17% for the second.

Compared with `CCOc1c(N2CCOCC2)cnn(C)c1=O`, `C/C(=C1\CCOC(=O)S1)N(C=O)Cc1cnc(C)nc1N` is lower in “activity change, negative = cytotoxic” value: 12.8% for the first, -4.36% for the second.

First: N#CSCC(=O)O
Second: Nc1ncnc2nc[nH]c12
The “activity change, negative = cytotoxic” value of the first is lower: 6.62% for the first, 69.7% for the second.

First: Nc1ccc([N+](=O)[O-])c(C(F)(F)F)c1
Second: CCCCCCCCCCCCCCCCCCN(C)C
The “activity change, negative = cytotoxic” value of the first is lower: -22.7% for the first, -4.35% for the second.

In the case of `CC(=O)Oc1ccc(C2(c3ccc(OC(C)=O)cc3)Oc3ccccc3NC2=O)cc1`, the Potency is reported as 12.3 µM (active).
In the case of `CN1CCCN(C(c2ccccc2)c2ccc(Cl)cc2)CC1` (stereo not given), the Potency is reported as 30.9 µM (active).
For `CN1CC[C@H](c2c(O)cc(O)c3c(=O)cc(-c4ccccc4Cl)oc23)[C@H](O)C1`, the Potency was 0.276 µM (active).
For `CCC1=C[C@@H]2CN(C1)Cc1c([nH]c3ccccc13)[C@@](C(=O)OC)(c1cc3c(cc1OC)N(C)[C@H]1[C@@](O)(C(=O)OC)[C@H](OC(C)=O)[C@]4(CC)C=CCN5CC[C@]31[C@@H]54)C2`, the Potency was 0.0195 µM (active).

Compared with `C1=CC2C3C=CC(C3)C2C1` (stereo not given), `O=C(Oc1ccccc1)c1cccc(C(=O)Oc2ccccc2)c1` is lower in “activity change, negative = cytotoxic” value: 18.1% [at 116 µM] for the first, 16.4% [at 116 µM] for the second.

In the case of `COC(=O)c1c(Cl)c(Cl)c(C(=O)OC)c(Cl)c1Cl`, the “activity change, negative = cytotoxic” value is reported as -7.32% [at 116 µM].

For `CC(NN)c1ccccc1` (stereo not given), the “activity change, negative = cytotoxic” value was 7.32% [at 19.7 µM].
